# Source: PubChem BioAssay
# Only a selection was taken, and hits are over-represented in it overall.
# nsP2pro inh = CHIKV nsP2 protease inhibition, primary qHTS | AID 1964107 | Potency, µM (titrated, usually from 24.9 µM), for the others: top-dose activity change, negative = inhibition, most hits filed as inhibitors | 31,000 tested, 1.1% active | FRET peptide cleavage, nsP2pro, fluorescence 1 h; further: nearly all actives have a fitted effect of over 60% in size
#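 Recombinant nsP2pro (150 nM) was preincubated with compound 15 min at room temperature in 10 mM Tris-HCl pH 8.0, 0.01% Tween 20. Peptide 2 FRET substrate (2.5 uM) was then added and fluorescence read after 1 h. Seven-point series, up to 25 uM.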
# nsP2 cell sec = inhibits CHIKV nsP2 protease in cells; shares compounds with nsP2pro inh; cell-based CHIKV nsP2 protease reporter assay; Potency, µM (doses to about 51.1 µM), for inactives: at the highest dose activity change, negative = inhibition, usual class: inhibitors; 450 tested, 10% active; further: nearly all actives have a fitted effect of over 70% in size
# Target sequence (Q8JUX6 220-798 limits assumed): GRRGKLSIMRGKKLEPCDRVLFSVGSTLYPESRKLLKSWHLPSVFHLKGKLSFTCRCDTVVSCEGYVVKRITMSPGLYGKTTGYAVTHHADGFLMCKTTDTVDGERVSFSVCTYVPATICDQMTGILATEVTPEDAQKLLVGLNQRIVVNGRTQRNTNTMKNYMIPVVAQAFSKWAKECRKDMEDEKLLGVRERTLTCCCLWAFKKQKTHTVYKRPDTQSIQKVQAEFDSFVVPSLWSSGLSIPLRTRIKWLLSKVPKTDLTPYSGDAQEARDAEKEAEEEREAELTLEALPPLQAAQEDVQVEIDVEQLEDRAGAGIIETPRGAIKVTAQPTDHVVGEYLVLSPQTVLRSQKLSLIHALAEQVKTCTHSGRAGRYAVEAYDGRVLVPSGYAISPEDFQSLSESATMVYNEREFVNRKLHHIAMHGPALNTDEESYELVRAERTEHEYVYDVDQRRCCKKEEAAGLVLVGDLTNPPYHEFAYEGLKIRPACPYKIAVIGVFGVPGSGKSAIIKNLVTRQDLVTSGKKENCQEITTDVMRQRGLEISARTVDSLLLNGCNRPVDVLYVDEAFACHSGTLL
# NSP2 full ctr = full-length CHIKV NSP2 protease inhibition, selectivity. shares compounds with nsP2pro inh. 410 tested, 39% active. Potency, µM (highest dose often 50.7 µM), inactives show at the top dose activity change, negative = inhibition, hits mostly inhibitors. Full-length CHIKV NSP2 protease enzymatic counterscreen. AID 1964101; further: nearly all actives have a fitted effect of over 65% in size
# Furin counterscr = selectivity counter-screen for CHIKV nsP2 protease inhibitors: human furin; Recombinant human furin enzymatic counterscreen, fluorogenic substrate; shares compounds with nsP2pro inh; Potency, µM (titrated, usually from 50.6 µM), inactives show at the top dose activity change, negative = inhibition, usual class: inhibitors; 410 tested, 6% active
# nsP2 NS23 pep = selectivity test for CHIKV nsP2 protease inhibitors: endogenous NS2/3 peptide; AID 1964103; 410 tested, 34% active; shares compounds with nsP2pro inh; Potency, µM (highest dose often 51 µM), inactives show top-dose activity change, negative = inhibition, usual class: inhibitors; Purified CHIKV nsP2 protease, endogenous NS2/3 peptide cleavage; further: nearly all actives have a fitted effect of over 55% in size
# Papain counter = papain protease inhibition, counterscreen for nsP2pro inhibitors; shares compounds with nsP2pro inh; purified papain protease activity, enzymatic inhibition; Potency, µM (doses to about 51 µM), for the others: top-dose activity change, negative = inhibition, actives largely listed as inhibitors; 410 tested, 5% active
# nsP2pro conf qHTS = CHIKV nsP2 protease inhibition, confirmatory qHTS; shares compounds with nsP2pro inh; CHIKV nsP2 protease enzymatic activity, qHTS; Potency, µM (titrated, usually from 25.5 µM), inactives show at the highest dose activity change, negative = inhibition, most hits filed as inhibitors; 410 tested, 43% active; AID 1964105; further: nearly all actives have a fitted effect of over 75% in size
# HCV NS3 4A cs = inhibits HCV NS3/4A protease in an nsP2pro selectivity counterscreen; shares compounds with nsP2pro inh; HCV NS3/4A protease biochemical counterscreen; Potency, µM (titrated, usually from 50.9 µM), actives largely listed as inhibitors; 410 tested, 20% active; AID 1964106; further: nearly all actives have a fitted effect of over 55% in size
# * = called active by the depositor; i = inactive; ? = inconclusive; ! = repeats disagree; [ ] = remark or other dose. The call rests on the fitted dose curve. On the % scale 0 is the no-effect control and ±100 the full control effect; potency means the concentration at half of the fitted maximal effect.
SMILES,nsP2pro inh,others
O=C(Cc1ccc(Cl)c(Cl)c1)Nc1ccc(S(=O)(=O)Nc2cccc(C(=O)O)c2)cc1,i,
CC(C)NC(=O)c1ccc(C#Cc2ccncc2)cn1,-18.3%,
CCC(C)C(=O)O[C@H]1C[C@](C)(O)[C@]23OC(C)(C)[C@H](C[C@H](OC(=O)c4ccccc4)[C@]2(COC(C)=O)[C@H]1OC(=O)C(C)CC)[C@H]3OC(C)=O (stereo partly specified),-13.2%[10 µM],
CCC(C)C(=O)N1CCC2(CCc3nn(Cc4ccccc4)c(=O)n3CC2)CC1 (stereo unspecified),-4.1%,
CC(=O)OC1CC(O)(C(C)C)C2C(OC(=O)c3ccc(O)cc3)C=C(C)C(=O)CC12C (stereo unspecified),-1.1%[10 µM],
CCN(CC)CCNc1ccc2ncn3c4ccc(O)cc4c(=O)c1c23,101.2%,
COc1ccccc1-c1cc(C(=O)N2CCOCC2)nc2c1cnn2C,-1.9%,
COc1cc(O)c(C(CC(=O)N2CCOCC2)c2ccc(C)cc2)c(OC)c1 (stereo unspecified),-17.1%,
CC(=O)[O][Hg][c]1ccccc1,1.24µM*,nsP2 cell sec=1.26µM*;NSP2 full ctr=1.83µM*;Furin counterscr=1.16µM*;nsP2 NS23 pep=4.61µM*;Papain counter=-6.5%;nsP2pro conf qHTS=0.356µM*;HCV NS3 4A cs=?
C/C(=C(\CCOP(=O)(O)O)SC(=O)c1ccccc1)N(C=O)Cc1cnc(C)nc1N,-8.4%[2.68 µM],
Nc1n[nH]c(N)c1N=Nc1ccc(O)cc1,189.5%,
COC(=O)c1ccccc1NC(=O)c1cc2nc(-c3ccccc3)cc(-c3ccccc3)n2n1,-19.0%,
C=C1C(=O)O[C@@H]2[C@H]3O[C@]3(C)CC/C=C(\C)CC[C@@H]12,-4.8%,
CC(C)C(=O)N1Cc2ccccc2NC(=O)C12CCNC2 (stereo unspecified),-7.8%[39.2 µM],
N[C@@H](Cc1ccc(O)c(O)c1)C(=O)O,11.6%[0.199 µM],
O=C(COc1ccccc1)N[C@H]1CO[C@H]2[C@@H]1OC[C@@H]2Nc1nccc(-c2cccs2)n1,-12.4%,
Cc1ccc(S(=O)(=O)Nc2cnccc2C(=O)Nc2nc(-c3ccccc3)cs2)cc1,i,
CO[C@H]1c2cc(C(C)C)c(O)c(O)c2[C@@]23CCCC(C)(C)C2[C@@H]1OC3=O (stereo partly specified),6.1µM*,nsP2 cell sec=-19.1%[33.5 µM];NSP2 full ctr=16µM*;Furin counterscr=-10.3%[33.5 µM];nsP2 NS23 pep=12.7µM*;Papain counter=?;nsP2pro conf qHTS=5.54µM*;HCV NS3 4A cs=i
COC(=O)C1=C(C)N=C2SC=C(CC(=O)NCCCN3CCCC3=O)N2C1c1ccccc1 (stereo unspecified),-28.6%,
Cc1cc(Nc2ccccc2C(=O)O)ccc1Cl,3.51µM*,nsP2 cell sec=-5.3%;NSP2 full ctr=13µM*;Furin counterscr=-10.3%;nsP2 NS23 pep=?;Papain counter=?;nsP2pro conf qHTS=2µM*;HCV NS3 4A cs=i
OCCN1CCN(CCCN2c3ccccc3C=Cc3ccccc32)CC1,8.81µM*,nsP2 cell sec=-1.5%;NSP2 full ctr=?;Furin counterscr=-8.0%;nsP2 NS23 pep=-3.9%;Papain counter=2.3%;nsP2pro conf qHTS=0.0%;HCV NS3 4A cs=i
Cc1nn(-c2ccccn2)c(C)c1[C@@H]1C=C[C@@H](NC(=O)NC(C)C)C1,10µM*,nsP2 cell sec=?;NSP2 full ctr=18.8µM*;Furin counterscr=-8.0%;nsP2 NS23 pep=?;Papain counter=-5.2%;nsP2pro conf qHTS=13µM*;HCV NS3 4A cs=13.3µM*
NC(=O)CO[C@@H]1CO[C@H]2[C@@H]1OC[C@@H]2NC(=O)NCc1ccccc1,-11.9%[39.2 µM],
CS[C@]1(CO)C(=O)N2[C@H]3C(=CC=C[C@@H]3O)C[C@@]2(SC)C(=O)N1C,-9.5%,
CC(C)c1ccccc1-c1nc2c(c(NCc3ccc(-c4cccnc4)cc3)n1)CCNC2,i,
SMILES,nsP2pro inh,others
O=[N+]([O-])c1ccc(S(=O)(=O)c2ccc(Cl)cc2)nc1,0.316µM*,nsP2 cell sec=2.06µM*;NSP2 full ctr=0.73µM*;Furin counterscr=16.3µM*;nsP2 NS23 pep=1.83µM*;Papain counter=-10.5%;nsP2pro conf qHTS=0.449µM*;HCV NS3 4A cs=5.17µM*
Cc1cccc(S(=O)(=O)Nc2cccn3nc(C4CCC4)nc23)c1,16.7%,
O=C(NC1CCCCC1)O[C@@H]1CO[C@H]2[C@@H]1OC[C@@H]2n1nnnc1SCc1ccco1,0.447µM*,nsP2 cell sec=3.0%;NSP2 full ctr=2.91µM*;Furin counterscr=?;nsP2 NS23 pep=6.51µM*;Papain counter=-7.6%;nsP2pro conf qHTS=0.895µM*;HCV NS3 4A cs=?
CCC(=O)Oc1ccc2c(c1)CC[C@@H]1[C@H]2CC[C@]2(C)[C@@H](OC(=O)CC)CC[C@@H]12,-2.6%,
Cc1noc(-c2ccc(-c3noc(-c4ccc([N+](=O)[O-])c(C)c4)n3)cc2)n1,-14.2%,
O=C([C@H](Cc1ccc(O[S+](=O)([O-])c2cccnc2)cc1)N[S+](=O)([O-])c1ccccn1)N1CCN(c2ccccc2)CC1,-3.9%,
C=C(CCC1=C(C)[C@H]2[C@H](CC3[C@@H]4CC=C5C[C@@H](O)C[C@@H](O)[C@]5(C)C4[C@H](O)C[C@@]32C)O1)CO[C@@H]1O[C@H](CO)[C@@H](O)[C@H](O)[C@H]1O (stereo partly specified),-10.4%[10 µM],
Cc1nnc2n1CCC(N(C)C(=O)CCc1ccccc1)CC2 (stereo unspecified),2.6%,
O=c1c2nc(Nc3ccc(C(F)(F)F)cc3)ccc2ncn1Cc1ccccn1,i,
Cc1cc(C)cc(-c2ccc(CN3CCCC(N[S+](C)(=O)[O-])C3)cc2)c1 (stereo unspecified),i,
COc1ccc(C2=Nn3c(nnc3-c3ccccc3C(F)(F)F)SC2)cc1OC,i,
O=C1Nc2ccccc2/C1=C\c1cc(F)c(O)c(F)c1,i,
CCN1CCN(c2ncc3c(n2)CCN(Cc2ccc(Br)s2)C3)CC1,46.4%,
C=C1C(=O)O[C@H]2C1[C@H](OC(=O)/C(=C/CO)COC(=O)/C(C)=C/CO)CC(=C)[C@@H]1CC(=O)[C@@H](C)[C@@H]12 (stereo partly specified),1.21µM*,nsP2 cell sec=?;NSP2 full ctr=1.79µM*;Furin counterscr=-4.8%[17.3 µM];nsP2 NS23 pep=3.57µM*;Papain counter=-6.6%[17.2 µM];nsP2pro conf qHTS=0.873µM*;HCV NS3 4A cs=?
Cc1ccc2nc3sc(C(=O)N4CCN(C5CCN(C)CC5)CC4)cc3cc2c1,-3.1%,
CNC(=O)c1cccc(-c2cnc(Nc3ccc(Cl)cn3)c3c2CCO3)c1,i,
